Assay results taken from PubChem BioAssay (Tox21).
The source made the active and inactive calls. Calls come from the whole dose curve; as a rule, active = well fitted curve in the direction sought with a large enough effect in the repeat runs; inconclusive = weak or mixed curves; inactive = flat fitted curve, though single readings scatter.

assay: qHTS assay to test for compound auto fluorescence at 590 nm (red) in HepG2 cell free culture (AID 720684); settings: cell-free medium autofluorescence, red 540/590 nm; series mostly up to 91.3 µM; fluorescence, % of Rose Bengal: at the top concentration
Excerpt: U.S. Tox21 Program National Center for Advancing Translational Sciences [NCATS] NIH Chemical Genomics Center [NCGC] U.S. Environmental Protection Agency [EPA] National Institutes of Environmental Health Sciences [NIEHS] National Toxicology Program [NTP] U.S. Food and Drug Administration [FDA] Tox21 Assay Overview: Compound auto fluorescence often interferes with screening of the compound library against various biological targets and signaling pathways. Some of these compounds may have fluorophoric properties. Such properties may interfere with the assay outputs resulting in false positives and/or negatives. To decrease such complications and ensure the compound activities are relevant in terms of biological response, the Tox21 10K compound library was screened for auto fluorescence. From the fluorophores used as reporter signals in our screening assays, the auto fluorescence equivalencies of compounds against three fluorophores have been evaluated: Triamterene, Fluorescein and Rose Bengal sodium for blue, green and red fluorescence, respectively. The fluorescence intensities were measured using Excitation/Emission wavelengths at 405/460nm, 485/535nm and 540/590nm for blue, green and red labels, respectively. This assay includes the red fluorescence data.
Tox21 Assay Protocol Summary: 5 uL of culture medium (MEM containing 10% FBS) per well was dispensed into black wall/clear bottom 1536-well plates using a Multidrop Combi Dispenser (ThermoFisher Scientific, Waltham, MA). After 23 nL compound or DMSO vehicle was transferred into assay plate by a pintool work station (Kalypsys, San Diego, CA), fluorescence intensities in the assay plates were measured by an Envision (PerkinElmer, Shelton, CT) plate reader using three labels for measuring blue, green and red fluorescence at […] 460, 535 and 590nm respectively.
% is set by controls: 0 for no effect and ±100 for the full control effect.

SMILES | fluorescence, % of Rose Bengal | Potency
CCCCCCCCCCCCCCCCCC[N+](C)(C)Cc1ccccc1 | 0.0134% (inactive) | –
On1ccccc1=S | -0.182% (inactive) | –
Cc1ccc(-n2nc(C(C)(C)C)cc2NC(=O)Nc2ccc(OCCN3CCOCC3)c3ccccc23)cc1 | -0.163% [at 46 µM] (inactive) | –
CCCCCCCCOC(=O)c1ccc(O)cc1 | – | inactive
CC[C@H](c1ccc(O)cc1)[C@@H](CC)c1ccc(O)cc1 | – | inactive
Nc1ccccc1O | -0.636% (inactive) | –
NC(=O)CC[C@@H]1NC(=O)[C@H](Cc2ccccc2)NC(=O)[C@H](Cc2ccc(O)cc2)NC(=O)CCSSC[C@@H](C(=O)N2CCC[C@H]2C(=O)N[C@@H](CCCN=C(N)N)C(=O)NCC(N)=O)NC(=O)[C@H](CC(N)=O)NC1=O | – | inactive
CCN(Cc1cccnc1)C(=O)c1cccc(Cl)c1[C@]1(C)C(=O)N(Cc2ccc(OC)cc2OC)c2ccc(Cl)cc21 | 0.0173% (inactive) | –
Fc1ccc([C@@H]2CCNC[C@H]2COc2ccc3c(c2)OCO3)cc1 | -0.151% [at 46 µM] (inactive) | –
O=C(Oc1ccccc1)c1ccccc1C(=O)Oc1ccccc1 | 0.0814% (inactive) | –
CCC1=C[C@@H]2CN(C1)Cc1c([nH]c3ccccc13)[C@@](C(=O)OC)(c1cc3c(cc1OC)N(C)[C@H]1[C@@](O)(C(=O)OC)[C@H](OC(C)=O)[C@]4(CC)C=CCN5CC[C@]31[C@@H]54)C2 | 0.0482% [at 46 µM] (inactive) | –
CCCC(c1cc(C(C)(C)C)c(O)cc1C)c1cc(C(C)(C)C)c(O)cc1C | 0.0299% [at 95.7 µM] (inactive) | –
C/C=C(\C)C(=O)OCc1ccccc1 | 0.121% (inactive) | –
CCOC(=O)O[C@H](C)OC(=O)c1ccc2c(c1)cc(C(=O)NC1CCN(C(C)C)CC1)n2Cc1cc(-c2ccc(Cl)s2)on1 | -0.0665% (inactive) | –
Oc1ccc2cc(SSc3ccc4cc(O)ccc4c3)ccc2c1 | – | inactive
CS(=O)(=O)CCNCc1ccc(-c2ccc3ncnc(Nc4ccc(OCc5cccc(F)c5)c(Cl)c4)c3c2)o1 | -0.247% [at 46 µM] (inactive) | –
CCCN(CCC)C(=O)C(CCC(=O)OCCCN1CCN(CCOC(=O)Cc2c(C)n(C(=O)c3ccc(Cl)cc3)c3ccc(OC)cc23)CC1)NC(=O)c1ccccc1 (stereo not given) | 0.42% [at 46 µM] (inactive) | –
Cc1onc(-c2c(Cl)cccc2Cl)c1C(=O)N[C@@H]1C(=O)N2[C@@H]1SC(C)(C)[C@@H]2C(=O)O | 0.0042% [at 46 µM] (inactive) | –
CCc1oc2ccccc2c1C(=O)c1cc(Br)c(O)c(Br)c1 | -0.322% [at 46 µM] (inactive) | –
CCC(C)(C)C1CCCCC1OC(C)=O (stereo not given) | -0.0729% (inactive) | –

SMILES | fluorescence, % of Rose Bengal | Potency
CCCCCCCC/C=C/CCCCCCCC1=NCCN1CCO | -0.235% (inactive) | –
CCCCCCCCCCn1cc[n+](CCCCCCCCCC)c1C | -0.0484% (inactive) | –
c1ccc(CSCc2ccccc2)cc1 | 0.0022% (inactive) | –
CC(C)(C)C(=O)OCOC(=O)[C@@H]1N2C(=O)[C@@H](NC(=O)[C@H](N)c3ccccc3)[C@H]2SC1(C)C | -0.0322% [at 18.6 µM] (inactive) | –
COc1ccc(C(=O)/C(Br)=C\C(=O)O)cc1 | – | inactive
O=C1c2ccccc2Cc2ccccc21 | -0.0449% (inactive) | –
CCCCCCCCNC(C)C(O)c1ccc(SC(C)C)cc1 (stereo not given) | -0.412% [at 46 µM] (inactive) | –
COc1cc(-c2nc(NC(=O)c3cc4cc(C)cc(C)c4n3CC(=O)O)sc2CCC2CCCCC2)c(OC)cc1Cl | -0.0614% (inactive) | –
Nc1ccc2c3c(cccc13)-c1ccccc1-2 | -0.0754% (inactive) | –
Cc1cc2c(cc1C(F)(F)F)N(C(=O)Nc1ccc(Oc3cccnc3C)nc1)CC2 | -0.0178% (inactive) | –
CCC(C)Nc1ccc(NC(C)CC)cc1 (stereo not given) | 0.469% [at 95.7 µM] (inactive) | –
O=C(Oc1cccc2cccnc12)c1ccccc1 | -0.0812% [at 46 µM] (inactive) | –
Cc1c(C)c2c(c(C)c1OC(=O)CCC(=O)O)CC[C@@](C)(CCC[C@H](C)CCC[C@H](C)CCCC(C)C)O2 | – | inactive
CCCCCCCC[N+](CCCCCCCC)(CCCCCCCC)CCCCCCCC | 0.026% (inactive) | –
[Cl][Bi]([Cl])([c]1ccccc1)([c]1ccccc1)[c]1ccccc1 | -0.118% (inactive) | –
CN(C)C(=O)C1(N2CCCCC2)CCN(CC[C@@]2(c3ccc(Cl)c(Cl)c3)CN(C(=O)c3ccccc3)CCO2)CC1 | 0.128% (inactive) | –
CCCCN(CCCC)c1ccc(C(=O)c2ccccc2C(=O)O)c(O)c1 | 0.167% (inactive) | –
CCCCCCCCCOC(=O)c1ccc(O)cc1 | 0.228% (inactive) | –
O=C1C=CC(=O)N1 | -0.123% [at 95.7 µM] (inactive) | –
NNc1nc(-c2ccc([N+](=O)[O-])cc2)cs1 | -0.762% (inactive) | –
